Data as given in PubChem BioAssay (NCI).
Where “and” joins values, the source holds several entries; their conditions need not be identical. Identical values can stand only once. Compounds without any hit were thinned out: in the full panel of roughly 83,000, 20% have a hit.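 Growth was measured after 48 h exposure to one concentration of compound in 96-well plates. Values under 10 count as active.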 Calls of active or inactive are those of the source.

tested on: MDA-MB-468 breast; experiment: NCI-60 one-dose screen, 48 h (100 = growth as untreated, 0 = no growth, -100 = all killed); settings: 10 µM unless noted

SMILES | growth
O=S(=O)(F)c1ncnc2nc[nH]c12 | 96.1% (inactive)
CNC(=O)Oc1ccc(C(C)(C)C)cc1OC(=O)NC | 88.4% (inactive)
O=C(NCCN1CC1)C(=O)NCCN1CC1 | 81.3% (inactive)
[O]=[Sn]([CH]1CCCCC1)[CH]1CCCCC1 | -92.2% (active)
CC1=C(SCCC(=O)OCC(=O)NCCC[Te]c2ccccc2)C(=O)c2ccccc2C1=O | 9.39% (active)
CCC[CH2][Sn]([CH2]CCC)([CH2]CCC)[O]C(=O)c1ccc(Cl)cc1Cl | -80.7% (active)
COc1cc2c(cc1OC)[C@@H]1N(CC2)C(=O)c2ccccc2[C@@]1(C)C(=O)O | 103% (inactive)
O=C(CC1(O)C(=O)Nc2ccc(Cl)cc21)c1ccc(C(=O)NCC2CCC3(CC2)OOC2(CCCCC2)OO3)cc1 (stereo not given) | 18% (inactive)
CC(/C=N/N=C(N)N)=N/N=C(N)N | 93.9% (inactive)
Cc1cc(N(CCCl)CCCl)ccc1C=Nc1ccccc1-c1ccccc1 | 2.49% (active)
O=C1CNC(c2ccccc2)c2cc(Cl)ccc2N1 (stereo not given) | 104% (inactive)
O=[N+]([O-])c1ccc(OP(=O)(CCl)N(CCCl)CCCl)cc1 (stereo not given) | 101% (inactive)
CC[C@H](C)[C@H](NC(=O)[C@H]1CCCCN1C)C(=O)N(C)[C@H](C[C@@H](O)c1nc(C(=O)N[C@@H](Cc2ccccc2)C[C@H](C)C(=O)O)cs1)C(C)C | 70.1% (inactive)
CC1(C)C2CCC1(CS(=O)(=O)O)C(=O)C2 (stereo not given) | 123% (inactive)
CC(C)=CCc1c2c(c(O)c3c1O[C@]14C(=C[C@@H]5C[C@H]1C(C)(C)O[C@@]4(C/C=C(/C)C(=O)O)C5=O)C3=O)C=CC(C)(C)O2 | -80.8% (active)
O=S(=O)(c1ccc(Cl)cc1)C(Cl)(Cl)Cl | -20.4% (active)
CCCCCCCCCCCCCCCC[N+](C)(C)Cc1ccccc1 | -27.3% (active) and -40.6% (active)
CCC1CN1CCCCN1CC1CC (stereo not given) | 101% (inactive)
COC(=O)[C@@H](C)C[C@H](Cc1ccccc1)NC(=O)c1csc([C@@H](C[C@H](C(C)C)N(C)C(=O)[C@@H](NC(=O)[C@H]2CCCCN2C)C2CCCCC2)OC(C)=O)n1 | -8.49% (active)
N#[N+]c1nc2nc(N)[nH]c(=O)c2[nH]1 | 100% (inactive)

SMILES | growth
CC[C@H](C)[C@H](NC(=O)[C@H]1CCCCN1C)C(=O)N(C)[C@H](CCc1nc(C(=O)N[C@@H](Cc2ccccc2)C[C@H](C)C(=O)O)cs1)C(C)C | 36.1% (inactive)
O=C1NC(=O)C(=Cc2ccccc2)C(=O)N1 | 96.4% (inactive) and 115% (inactive)
COC(=O)[C@@H](C)C[C@H](Cc1ccccc1)NC(=O)c1csc([C@@H](C[C@H](C(C)C)N(C)C(=O)[C@@H](NC(=O)CN(C)C)C2CC2)OC(C)=O)n1 | -0.222% (active)
CC/C(=C/c1ccc(OC)cc1)[N+](=O)[O-] | -56.6% (active)
CCCC1CCCCC12C(=O)NC(=O)NC2=O (stereo not given) | 113% (inactive)
CC(C)CCC1(CCCl)C(=O)NC(=O)NC1=O | 90.1% (inactive)
Cc1ccc(N)cc1[As]=[As]c1cc(N)ccc1C (stereo not given) | -92.9% (active)
O=C(O)CNCP(=O)(O)O | 102% (inactive)
COC(=O)[C@@H](C)C[C@H](Cc1ccc(F)cc1)NC(=O)c1csc([C@@H](C[C@H](C(C)C)N(C)C(=O)[C@@H](NC(=O)[C@H]2CCCCN2C)C2CC2)OC(C)=O)n1 | 22.5% (inactive)
[Cl][Hg][n]1cnc2c(Cl)c(Cl)c(Cl)cc21 | 115% (inactive)
C/C(Cc1ccc(Cl)cc1)=C(\c1ccc(OCCN2CCOCC2)cc1)c1ccc(OC(=O)Cc2ccccc2)cc1 | 88.7% (inactive)
C/C=C\C(=O)O[C@@H]1CC2O[C@@H]3C=C(C)C(=O)C[C@]3(C)[C@]1(C)[C@]21CO1 | -29.7% (active)
CCCCCCCC(=O)OCC/C=C/C1OC1C1OC(=O)/C=C\C=C\c2nc(oc2C)/C=C(/C)CCC2OC2C1OC(=O)NC(C)=O (stereo not given) | -51.1% (active)
CC[C@H](C)[C@H](NC(=O)[C@H]1CCCCN1C)C(=O)N(C)[C@H](C[C@@H](OC(C)=O)c1nc(C(=O)N[C@@H](Cc2ccccc2)C[C@H](C)C(=O)OC)cs1)C(C)C | -7.99% (active)
CC(CO)NC1CCCCC1 (stereo not given) | 107% (inactive)
O=C(N/N=C/c1ccc(N(CCCl)CCCl)cc1)c1cc(=O)[nH]c(=O)[nH]1 | -0.0833% (active)
C[N+]1(CC#CC[N+]2(C)CCCC2)CCCC1 | 98.6% (inactive)
O=[N+]([O-])c1ccccc1N1CCNCC1 | 113% (inactive)
CC(C)c1cc([N+](=O)[O-])cc([N+](=O)[O-])c1O | 96.7% (inactive)
O=C1c2ccccc2C(=O)C(Cl)C1Cl (stereo not given) | -89.9% (active)
